Assay results reported in PubChem BioAssay (NCI).
Compounds without any hit were thinned out: in the full panel of roughly 79,000, 15% have a hit. Active and inactive are the calls of the source. No stated cut-off is given here; in the data, active means growth inhibition above about 70%; inactive means the rest.

Key:
[1] = NCI Yeast Anticancer Drug Screen. Data for the rad52 strain (AID 147);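 further: 0% = growth of vehicle-treated control cultures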; settings: S. cerevisiae rad52 mutant growth inhibition, hits give high values
In short: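 Read-out: growth inhibition versus vehicle-treated controls. Cells were a DNA repair-deficient yeast strain treated with compounds.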

[2] = NCI Yeast Anticancer Drug Screen. Data for the wt1 strain (AID 149);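 further: 0% = growth of vehicle-treated wt1 cultures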; settings: S. cerevisiae wt1 strain (SPY 50644) growth inhibition, hits give high values
In short: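 Growth inhibition read against vehicle controls after compound exposure of the wt1 yeast strain.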

[3] = NCI Yeast Anticancer Drug Screen. Data for the rad50EPP+ strain (AID 151);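 further: 0% = growth of vehicle-treated control cultures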; settings: S. cerevisiae rad50 mutant strain, hits give high values
In short: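 Growth inhibition read against vehicle controls in rad50EPP+ yeast, a strain altered in DNA damage repair, after compound exposure.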

[4] = NCI Yeast Anticancer Drug Screen. Data for the mgt1 strain (AID 153); settings: S. cerevisiae mgt1 mutant growth inhibition, hits give high values
In short: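 mgt1 yeast grown with test compound; read-out is growth inhibition versus vehicle-treated cultures.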

[5] = NCI Yeast Anticancer Drug Screen. Data for the rad50 strain (AID 155);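 further: 0% = growth of vehicle-only cultures of the same strain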; settings: S. cerevisiae rad50 strain growth inhibition, hits give high values
In short: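 Readout: growth inhibition relative to vehicle-treated cultures. Compound exposure was carried out in a genetically defined yeast strain deficient in DNA damage repair.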

[6] = NCI Yeast Anticancer Drug Screen. Data for the mec2-1 strain (AID 157); settings: S. cerevisiae mec2-1 strain, hits give high values
In short: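 Yeast mec2-1 mutant treated with compound. Readout: growth inhibition vs vehicle controls.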

[7] = NCI Yeast Anticancer Drug Screen. Data for the rad14 strain (AID 159);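 further: 0% = growth of vehicle-treated control cultures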; settings: S. cerevisiae rad14 strain growth inhibition, hits give high values
In short: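 Growth inhibition vs vehicle controls; genetically altered yeast strain (DNA damage repair defect) treated with test compounds.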

[8] = NCI Yeast Anticancer Drug Screen. Data for the sgs1 mgt1 strain (AID 161);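 further: 0% = growth of cultures given vehicle only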; settings: S. cerevisiae sgs1 mgt1 strain, hits give high values
In short: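 Inhibition of yeast growth, normalised to vehicle-treated controls, is reported for a strain bearing genetic alterations in DNA damage repair.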

[9] = NCI Yeast Anticancer Drug Screen. Data for the CLN2oe strain (AID 163);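 further: 0% = growth of vehicle-only control cultures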; settings: S. cerevisiae CLN2oe strain, hits give high values
In short: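 Read-out: yeast growth inhibition, expressed relative to vehicle-only controls. The strain bears an engineered cell-cycle alteration.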

[10] = NCI Yeast Anticancer Drug Screen. Data for the cln2 rad14 strain (AID 165);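 further: 0% = growth equal to vehicle treated cultures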; settings: S. cerevisiae cln2 rad14 strain, hits give high values
In short: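 cln2 rad14 yeast strain; compound exposure; growth inhibition read vs vehicle controls.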

[11] = NCI Yeast Anticancer Drug Screen. Data for the bub3 strain (AID 167); settings: S. cerevisiae bub3 mutant strain, hits give high values
In short: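 Readout: yeast growth inhibition, expressed relative to vehicle-only wells. The test organism is a mutant strain from a panel with lesions in DNA repair or checkpoint genes.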

[12] = NCI Yeast Anticancer Drug Screen. Data for the wt2 strain (AID 169);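 further: 0% = growth of vehicle-treated yeast cultures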; settings: S. cerevisiae wt2 strain growth inhibition, hits give high values
In short: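 Read-out: growth inhibition versus vehicle-treated control cultures after compound exposure of the yeast strain.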

[13] = NCI Yeast Anticancer Drug Screen. Data for the mlh1 strain (AID 171);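 further: 0% = growth of vehicle-treated control cultures of the same strain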; settings: S. cerevisiae mlh1 strain growth inhibition, hits give high values
In short: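 Read-out: growth inhibition versus vehicle controls. Strain: engineered yeast with a defined DNA repair or cell cycle defect, compound-treated.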

[14] = NCI Yeast Anticancer Drug Screen. Data for the sgs1 strain (AID 173);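 further: 0% = growth of vehicle-only control cultures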; settings: S. cerevisiae sgs1 mutant, hits give high values
In short: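 Read-out: yeast growth inhibition relative to vehicle controls, following compound exposure of a strain with a defined DNA repair/cell cycle alteration.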

[15] = NCI Yeast Anticancer Drug Screen. Data for the mlh1 rad18 strain (AID 175); settings: S. cerevisiae mlh1 rad18 strain growth inhibition, hits give high values
In short: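 Yeast w/ defined DNA-repair lesions; compound exposure; growth vs vehicle controls → % inhibition.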

[16] = NCI Yeast Anticancer Drug Screen. Data for the rad18 strain (AID 177); settings: S. cerevisiae rad18 mutant growth inhibition, hits give high values
In short: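 Readout: growth inhibition vs vehicle controls. Cells: genetically altered yeast strain, DNA repair defect.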

[17] = at 5.0 µM (retest, dose inferred, filed as 0.5)
[18] = at 50.0 µM (retest, dose inferred, filed as 5.0)

Measured: growth inhibition

COC(=O)CCC(NC(=S)N/N=C(\C)c1ccccn1)C(=O)OC (stereo unspecified)
active: [1]; at 100.0 µM 90% | [2]; at 100.0 µM 85% | [4]; at 100.0 µM 91% | [5]; at 33.0 µM 72% | [5]; [18] 79% | [5]; at 50.0 µM 77.5% | [5]; at 100.0 µM 93% | [6]; [18] 78% | [6]; at 50.0 µM 77.5% | [6]; at 100.0 µM 90% | [7]; at 100.0 µM 92% | [8]; [18] 80% | [8]; at 50.0 µM 82.8% | [9]; at 100.0 µM 88% | [10]; [18] 82% | [10]; at 50.0 µM 83% | [11]; at 33.0 µM 77% | [11]; [18] 84% | [11]; at 50.0 µM 81.3% | [11]; at 100.0 µM 93% | [12]; at 100.0 µM 87% | [13]; at 100.0 µM 92% | [14]; at 100.0 µM 92% | [15]; [18] 79% | [15]; at 50.0 µM 75.5% | [16]; at 33.0 µM 70% | [16]; at 100.0 µM 91%
inactive: [1]; at 1.2 µM -21% | [1]; at 3.7 µM -27% | [1]; at 11.0 µM 1% | [1]; at 33.0 µM 61% | [2]; at 1.2 µM -10% | [2]; at 3.7 µM -22% | [2]; at 11.0 µM 2% | [2]; at 33.0 µM 47% | [3]; at 1.2 µM 6% | [3]; at 3.7 µM -5% | [3]; at 11.0 µM 2% | [3]; at 33.0 µM 18% | [3]; at 100.0 µM 34% | [4]; at 1.2 µM 14% | [4]; at 3.7 µM 6% | [4]; at 11.0 µM 28% | [4]; at 33.0 µM 64% | [5]; at 1.2 µM 8% | [5]; at 3.7 µM 3% | [5]; [17] 34% | [5]; at 11.0 µM 26% | [6]; at 1.2 µM -11% | [6]; at 3.7 µM -7% | [6]; [17] 9% | [6]; at 11.0 µM 12% | [6]; at 33.0 µM 57% | [7]; at 1.2 µM 2% | [7]; at 3.7 µM -3% | [7]; at 11.0 µM 21% | [7]; at 33.0 µM 69% | [8]; [17] 7% | [9]; at 1.2 µM 7% | [9]; at 3.7 µM 2% | [9]; at 11.0 µM 18% | [9]; at 33.0 µM 62% | [10]; [17] -5% | [11]; at 1.2 µM 24% | [11]; at 3.7 µM 28% | [11]; [17] 22% | [11]; at 11.0 µM 32% | [12]; at 1.2 µM -37% | [12]; at 3.7 µM -29% | [12]; at 11.0 µM -3% | [12]; at 33.0 µM 51% | [13]; at 1.2 µM 20% | [13]; at 3.7 µM 2% | [13]; at 11.0 µM 23% | [13]; at 33.0 µM 62% | [14]; at 1.2 µM -14% | [14]; at 3.7 µM -15% | [14]; at 11.0 µM 20% | [14]; at 33.0 µM 67% | [15]; [17] -13% | [16]; at 1.2 µM -16% | [16]; at 3.7 µM -27% | [16]; at 11.0 µM 10%

O=c1[nH]c(-c2ccccc2)nc2c1sc1nc3ccccc3n12
inactive: [1]; at 1.2 µM -15% | [1]; at 3.7 µM -31% | [1]; at 11.0 µM -23% | [1]; at 33.0 µM -15% | [1]; at 100.0 µM -18% | [2]; at 1.2 µM -24% | [2]; at 3.7 µM -25% | [2]; at 11.0 µM -20% | [2]; at 33.0 µM -25% | [2]; at 100.0 µM -17% | [3]; at 1.2 µM -2% | [3]; at 3.7 µM -31% | [3]; at 11.0 µM -36% | [3]; at 33.0 µM -40% | [3]; at 100.0 µM -31% | [4]; at 1.2 µM -20% | [4]; at 3.7 µM -18% | [4]; at 11.0 µM -17% | [4]; at 33.0 µM -8% | [4]; at 100.0 µM -25% | [5]; at 1.2 µM 11% | [5]; at 3.7 µM 5% | [5]; [17] 8% | [5]; at 11.0 µM -8% | [5]; at 33.0 µM -13% | [5]; [18] 56% | [5]; at 50.0 µM 13.4% | [5]; at 100.0 µM -9% | [6]; at 1.2 µM -34% | [6]; at 3.7 µM -23% | [6]; [17] 5% | [6]; at 11.0 µM -30% | [6]; at 33.0 µM -19% | [6]; [18] 9% | [6]; at 50.0 µM -15.2% | [6]; at 100.0 µM -27% | [7]; at 1.2 µM -24% | [7]; at 3.7 µM -22% | [7]; at 11.0 µM -24% | [7]; at 33.0 µM -14% | [7]; at 100.0 µM -11% | [8]; [17] 7% | [8]; [18] 62% | [8]; at 50.0 µM -30.5% | [9]; at 1.2 µM -52% | [9]; at 3.7 µM -72% | [9]; at 11.0 µM -39% | [9]; at 33.0 µM -23% | [9]; at 100.0 µM -20% | [10]; [17] 14% | [10]; [18] 19% | [10]; at 50.0 µM 5.95% | [11]; at 1.2 µM -35% | [11]; at 3.7 µM -45% | [11]; [17] 6% | [11]; at 11.0 µM -43% | [11]; at 33.0 µM -43% | [11]; [18] 7% | [11]; at 50.0 µM -35.5% | [11]; at 100.0 µM -33% | [12]; at 1.2 µM 2% | [12]; at 3.7 µM -6% | [12]; at 11.0 µM -6% | [12]; at 33.0 µM 19% | [12]; at 100.0 µM 5% | [13]; at 1.2 µM -24% | [13]; at 3.7 µM -44% | [13]; at 11.0 µM -47% | [13]; at 33.0 µM -28% | [13]; at 100.0 µM -42% | [14]; at 1.2 µM -47% | [14]; at 3.7 µM -43% | [14]; at 11.0 µM -39% | [14]; at 33.0 µM -38% | [14]; at 100.0 µM -42% | [15]; [17] 4% | [15]; [18] 22% | [15]; at 50.0 µM -23.4% | [16]; at 1.2 µM -35% | [16]; at 3.7 µM -38% | [16]; at 11.0 µM -39% | [16]; at 33.0 µM -38% | [16]; at 100.0 µM -38%
